Outcome and AC50 data for 14 compounds are collected here from PubChem BioAssay (EPA / NIEHS).

Inconclusive results are not listed. Activity calls are given as the source filed them. How the source made its calls: active means hit-call score of the fitted dose curve at least 0.9, where 1 is the maximum; inconclusive means response in the unintended direction; inactive means score below 0.9.

The target of experiment [1] is human Raf-1 Proto-Oncogene, serine/threonine Kinase (RAF1), RAF1 (gene 5894) (UniProt P04049). Nature of the experiment: NVS_ENZ_hRAF1: NovaScreen (NVS) Enzymatic Assay for human Raf-1 Proto-Oncogene, serine/threonine Kinase (RAF1) (AID 2283216). How it is done:
(§1) NVS_ENZ_hRAF1 is a biochemical, single-readout assay that uses extracted gene-proteins in a cell-free assay. Measurements were taken 1 hour after chemical dosing in a 384-well plate.NVS_ENZ_hRAF1 is one of one assay component(s) measured or calculated from the NVS_ENZ_hRAF1 assay. It is designed to make measurements of enzyme activity, a form of enzyme reporter, as detected with fluorescence intensity signals by Fluorescence and electrophoretic mobility shift technology.Data from the assay component NVS_ENZ_hRAF1 was analyzed into 1 assay endpoint. This assay endpoint, NVS_ENZ_hRAF1, was analyzed in the positive analysis fitting direction relative to DMSO as the negative control and baseline of activity. Using a type of enzyme reporter, loss-of-signal activity can be used to understand changes in the enzymatic activity as they relate to the gene RAF1. Furthermore, this assay endpoint can be referred to as a primary readout, because this assay has produced multiple assay endpoints where this one serves a enzymatic activity function. To generalize the intended target to other relatable targets, this assay endpoint is annotated to the kinase intended target family, where the subfamily is serine/threonine kinase.
(§2) Binding assays used specific radioligands (tritiated, iodinated) with non-radioactive competitive displacement ligands in agonist or antagonist protocols (as indicated) and various reference compounds and inhibitors to titrate specific binding to receptors and transporters. Most enzyme assays (CYPs, kinases, phosphatases, proteases, HDACs) used recombinant protein and specific substrates (fluorescence mostly, some colorimetric and radioactive) and inhibitors, followed by a biochemical separation of substrate and product. All assays for the biochemical HTS were initially run in duplicate at a single concentration (10 uM for CYP450 assays and 25 uM for all others). Assay-chemical combinations meeting a pre-defined threshold (e.g., 30% inhibition and other criteria defined below) were then run in singleton concentration-response format with maximum concentration of 20 uM for CYPs and 50 uM for all others. Each assay was run with positive and negative controls, and concurrent controls on every plate. The follow-up (secondary) screen tested active chemical-pairs in concentration series, as well as a few additional assays not tested in the primary screen, some selected negative inactives, and several cases re-run in the concentration series for confirmatory purposes.

The target of experiment [2] is human Protein Tyrosine Phosphatase Receptor Type F (PTPRF), PTPRF (gene 5792) (UniProt P10586). The experiment can be described thus: NVS_ENZ_hPTPRF: NovaScreen (NVS) Enzymatic Assay for human Protein Tyrosine Phosphatase Receptor Type F (PTPRF) (AID 2283213). A digest of the protocol: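 Cell-free fluorescence enzyme assay with recombinant protein and substrate; product separated by electrophoretic mobility shift. Read 1 h after dosing, single 25 uM duplicate screen, then concentration-response up to 50 uM; loss of signal vs DMSO.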

The target of experiment [3] is human Protein Tyrosine Phosphatase Receptor Type M (PTPRM), PTPRM (gene 5797) (UniProt P28827). The experiment can be described thus: NVS_ENZ_hPTPRM: NovaScreen (NVS) Enzymatic Assay for human Protein Tyrosine Phosphatase Receptor Type M (PTPRM) (AID 2283215). A digest of the protocol:
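Cell-free recombinant PTPRM with fluorogenic substrate; product separated from substrate by electrophoretic mobility shift and read by fluorescence, 1.33 h after dosing. Primary screen single concentration (25 uM) in duplicate; actives retested in concentration series; loss of signal versus DMSO.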

Experiment [4] deals with human Sirtuin 1 (SIRT1), SIRT1 (gene 23411) (UniProt Q96EB6). Nature of the experiment: NVS_ENZ_hSIRT1: NovaScreen (NVS) Enzymatic Assay for human Sirtuin 1 (SIRT1) (AID 2283219). The procedure, abridged:
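Cell-free recombinant SIRT1 with a fluorescent substrate; substrate and product separated by electrophoretic mobility shift and read by fluorescence intensity, 1 h after dosing. Primary screen at 25 uM in duplicate; hits re-run in concentration-response up to 50 uM, relative to DMSO.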

Experiment [5] concerns the target human Tyrosine Protein Kinase Receptor Tie-2 (Tie2), TEK (gene 7010) (UniProt Q02763). Nature of the experiment: NVS_ENZ_hTie2: NovaScreen (NVS) Enzymatic Assay for human Tyrosine Protein Kinase Receptor Tie-2 (Tie2) (AID 2283225). The protocol: as §1, with “NVS_ENZ_hTie2” for “NVS_ENZ_hRAF1”, “plate.NVS_ENZ_hTie2” for “plate.NVS_ENZ_hRAF1”, “NVS_ENZ_hTie2,” for “NVS_ENZ_hRAF1,”, “TEK.” for “RAF1.”, “receptor tyrosine” for “serine/threonine”
as §2

The target in experiment [6] is human SRC Proto-Oncogene, Non-receptor Tyrosine Kinase (SRC), SRC (gene 6714) (UniProt P12931). Nature of the experiment: NVS_ENZ_hSRC: NovaScreen (NVS) Enzymatic Assay for human SRC Proto-Oncogene, Non-receptor Tyrosine Kinase (SRC) (AID 2283223). A digest of the protocol:
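Cell-free kinase activity assay with fluorescent substrate, product separated by electrophoretic mobility shift, read 1 h after dosing. Duplicate single point at 25 uM, then concentration-response up to 50 uM; loss of signal versus DMSO.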

Experiment [7] has as its target human Protein Tyrosine Phosphatase Receptor Type C (PTPRC), PTPRC (gene 5788) (UniProt P08575). Nature of the experiment: NVS_ENZ_hPTPRC: NovaScreen (NVS) Enzymatic Assay for human Protein Tyrosine Phosphatase Receptor Type C (PTPRC) (AID 2283212). A digest of the protocol:
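Yeast-extracted human PTPRC used in a cell-free colorimetric enzyme activity read-out, 1 h after dosing. Primary screen in duplicate at 25 uM; actives rerun in concentration-response up to 50 uM, DMSO as baseline.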

For experiment [8], the target named is human Tropomyosin Receptor Kinase A (TRKA), NTRK1 (gene 4914) (UniProt P04629). The experiment can be described thus: NVS_ENZ_hTrkA: NovaScreen (NVS) Enzymatic Assay for human Tropomyosin Receptor Kinase A (TRKA) (AID 2283224). The procedure, abridged: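 Recombinant human TrkA activity read after 1 h by fluorescence with electrophoretic mobility shift separating substrate and product. Primary screen in duplicate at 25 uM; actives were rerun in concentration-response up to 50 uM. Loss of signal versus DMSO.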

The target in experiment [9] is human Rho Associated Coiled-coil Containing Protein Kinase 1 (ROCK1), ROCK1 (gene 6093) (UniProt Q13464). Nature of the experiment: NVS_ENZ_hROCK1: NovaScreen (NVS) Enzymatic Assay for human Rho Associated Coiled-coil Containing Protein Kinase 1 (ROCK1) (AID 2283214). A digest of the protocol: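 Cell-free recombinant human ROCK1 activity assay; fluorescent substrate and product separated by electrophoretic mobility shift, read 1 h after dosing. Screened in duplicate at 25 uM; loss of signal versus DMSO baseline scored as inhibition.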

In experiment [10] the target is human Sirtuin 2 (SIRT2), SIRT2 (gene 22933) (UniProt Q8IXJ6). The experiment can be described thus: NVS_ENZ_hSIRT2: NovaScreen (NVS) Enzymatic Assay for human Sirtuin 2 (SIRT2) (AID 2283217). A digest of the protocol:
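Cell-free recombinant human SIRT2, fluorescent substrate with product separated by electrophoretic mobility shift, 1 hr. Screened in duplicate at 25 uM; hits rerun singly in concentration-response up to 50 uM, relative to DMSO.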

human Raf-1 Proto-Oncogene, serine/threonine Kinase (RAF1), RAF1 (gene 5894), sequence (P04049 whole entry, looked up): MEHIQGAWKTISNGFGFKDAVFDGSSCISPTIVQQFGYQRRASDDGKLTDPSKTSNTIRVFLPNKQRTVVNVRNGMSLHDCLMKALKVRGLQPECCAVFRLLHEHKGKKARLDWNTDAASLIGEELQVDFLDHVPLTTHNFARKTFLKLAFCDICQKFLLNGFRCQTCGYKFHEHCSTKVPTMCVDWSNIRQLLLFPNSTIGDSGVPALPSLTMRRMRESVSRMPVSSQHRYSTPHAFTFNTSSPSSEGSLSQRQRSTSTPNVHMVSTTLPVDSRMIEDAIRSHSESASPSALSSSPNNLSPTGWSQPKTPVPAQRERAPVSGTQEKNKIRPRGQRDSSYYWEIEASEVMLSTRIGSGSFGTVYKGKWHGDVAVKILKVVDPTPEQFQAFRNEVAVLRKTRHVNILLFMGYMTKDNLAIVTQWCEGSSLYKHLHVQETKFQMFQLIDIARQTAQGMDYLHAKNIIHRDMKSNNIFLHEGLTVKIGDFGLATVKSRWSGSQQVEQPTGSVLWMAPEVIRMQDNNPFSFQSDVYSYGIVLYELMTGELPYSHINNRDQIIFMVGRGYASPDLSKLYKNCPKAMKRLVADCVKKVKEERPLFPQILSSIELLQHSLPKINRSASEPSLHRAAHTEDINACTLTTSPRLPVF
human Protein Tyrosine Phosphatase Receptor Type C (PTPRC), PTPRC (gene 5788), sequence (P08575 whole entry, looked up): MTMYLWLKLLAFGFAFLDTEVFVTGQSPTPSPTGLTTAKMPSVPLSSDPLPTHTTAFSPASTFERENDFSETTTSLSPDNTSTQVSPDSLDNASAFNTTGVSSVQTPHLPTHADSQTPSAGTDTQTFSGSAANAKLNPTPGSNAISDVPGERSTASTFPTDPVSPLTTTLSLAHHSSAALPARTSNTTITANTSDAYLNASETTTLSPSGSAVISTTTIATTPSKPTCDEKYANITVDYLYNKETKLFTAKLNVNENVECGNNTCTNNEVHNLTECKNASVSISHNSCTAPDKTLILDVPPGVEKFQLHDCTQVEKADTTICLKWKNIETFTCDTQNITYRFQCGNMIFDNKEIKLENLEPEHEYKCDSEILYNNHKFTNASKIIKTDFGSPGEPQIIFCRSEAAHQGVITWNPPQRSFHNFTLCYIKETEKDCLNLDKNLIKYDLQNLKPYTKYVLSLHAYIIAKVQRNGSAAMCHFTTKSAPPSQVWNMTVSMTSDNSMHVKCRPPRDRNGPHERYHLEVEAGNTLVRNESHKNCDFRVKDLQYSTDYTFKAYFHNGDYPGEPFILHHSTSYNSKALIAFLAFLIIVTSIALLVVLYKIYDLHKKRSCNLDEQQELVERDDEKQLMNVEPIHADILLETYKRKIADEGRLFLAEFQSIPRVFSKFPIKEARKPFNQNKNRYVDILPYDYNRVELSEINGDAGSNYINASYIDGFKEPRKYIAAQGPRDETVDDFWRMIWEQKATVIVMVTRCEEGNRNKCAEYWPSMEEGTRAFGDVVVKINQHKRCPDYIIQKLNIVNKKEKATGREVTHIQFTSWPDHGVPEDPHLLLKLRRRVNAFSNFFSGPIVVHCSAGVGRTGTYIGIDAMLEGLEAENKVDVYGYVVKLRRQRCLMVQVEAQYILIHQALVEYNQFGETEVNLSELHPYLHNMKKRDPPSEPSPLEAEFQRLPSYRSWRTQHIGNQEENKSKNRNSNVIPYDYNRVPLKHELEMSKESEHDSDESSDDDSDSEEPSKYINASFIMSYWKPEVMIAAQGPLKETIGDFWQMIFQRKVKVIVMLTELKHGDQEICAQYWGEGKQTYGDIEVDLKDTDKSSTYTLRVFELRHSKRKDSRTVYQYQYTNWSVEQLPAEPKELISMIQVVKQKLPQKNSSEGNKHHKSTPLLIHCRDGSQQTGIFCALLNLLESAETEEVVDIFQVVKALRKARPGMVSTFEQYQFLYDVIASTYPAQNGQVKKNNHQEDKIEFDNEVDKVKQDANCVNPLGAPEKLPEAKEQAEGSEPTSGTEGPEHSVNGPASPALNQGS
human Sirtuin 1 (SIRT1), SIRT1 (gene 23411), sequence (Q96EB6 whole entry, looked up): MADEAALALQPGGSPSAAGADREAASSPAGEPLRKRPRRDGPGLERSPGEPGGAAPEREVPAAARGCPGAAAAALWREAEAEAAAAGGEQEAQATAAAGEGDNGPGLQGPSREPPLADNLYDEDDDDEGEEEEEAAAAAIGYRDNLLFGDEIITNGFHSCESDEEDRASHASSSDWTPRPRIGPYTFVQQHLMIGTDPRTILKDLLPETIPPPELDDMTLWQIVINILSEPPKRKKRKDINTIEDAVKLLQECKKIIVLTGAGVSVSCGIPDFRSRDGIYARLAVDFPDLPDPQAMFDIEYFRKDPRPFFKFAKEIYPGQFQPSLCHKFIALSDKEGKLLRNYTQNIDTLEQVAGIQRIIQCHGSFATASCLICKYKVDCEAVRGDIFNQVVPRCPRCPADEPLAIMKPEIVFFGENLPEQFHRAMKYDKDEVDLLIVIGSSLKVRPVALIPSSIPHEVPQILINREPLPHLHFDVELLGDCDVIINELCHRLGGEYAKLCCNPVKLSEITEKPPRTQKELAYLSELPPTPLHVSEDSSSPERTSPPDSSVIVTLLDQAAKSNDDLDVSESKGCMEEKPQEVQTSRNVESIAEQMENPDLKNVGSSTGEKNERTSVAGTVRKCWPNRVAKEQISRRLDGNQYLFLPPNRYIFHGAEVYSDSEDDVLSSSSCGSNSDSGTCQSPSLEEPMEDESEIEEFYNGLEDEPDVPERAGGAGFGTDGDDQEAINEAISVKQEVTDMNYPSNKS
human Protein Tyrosine Phosphatase Receptor Type M (PTPRM), PTPRM (gene 5797), sequence (P28827 whole entry, looked up): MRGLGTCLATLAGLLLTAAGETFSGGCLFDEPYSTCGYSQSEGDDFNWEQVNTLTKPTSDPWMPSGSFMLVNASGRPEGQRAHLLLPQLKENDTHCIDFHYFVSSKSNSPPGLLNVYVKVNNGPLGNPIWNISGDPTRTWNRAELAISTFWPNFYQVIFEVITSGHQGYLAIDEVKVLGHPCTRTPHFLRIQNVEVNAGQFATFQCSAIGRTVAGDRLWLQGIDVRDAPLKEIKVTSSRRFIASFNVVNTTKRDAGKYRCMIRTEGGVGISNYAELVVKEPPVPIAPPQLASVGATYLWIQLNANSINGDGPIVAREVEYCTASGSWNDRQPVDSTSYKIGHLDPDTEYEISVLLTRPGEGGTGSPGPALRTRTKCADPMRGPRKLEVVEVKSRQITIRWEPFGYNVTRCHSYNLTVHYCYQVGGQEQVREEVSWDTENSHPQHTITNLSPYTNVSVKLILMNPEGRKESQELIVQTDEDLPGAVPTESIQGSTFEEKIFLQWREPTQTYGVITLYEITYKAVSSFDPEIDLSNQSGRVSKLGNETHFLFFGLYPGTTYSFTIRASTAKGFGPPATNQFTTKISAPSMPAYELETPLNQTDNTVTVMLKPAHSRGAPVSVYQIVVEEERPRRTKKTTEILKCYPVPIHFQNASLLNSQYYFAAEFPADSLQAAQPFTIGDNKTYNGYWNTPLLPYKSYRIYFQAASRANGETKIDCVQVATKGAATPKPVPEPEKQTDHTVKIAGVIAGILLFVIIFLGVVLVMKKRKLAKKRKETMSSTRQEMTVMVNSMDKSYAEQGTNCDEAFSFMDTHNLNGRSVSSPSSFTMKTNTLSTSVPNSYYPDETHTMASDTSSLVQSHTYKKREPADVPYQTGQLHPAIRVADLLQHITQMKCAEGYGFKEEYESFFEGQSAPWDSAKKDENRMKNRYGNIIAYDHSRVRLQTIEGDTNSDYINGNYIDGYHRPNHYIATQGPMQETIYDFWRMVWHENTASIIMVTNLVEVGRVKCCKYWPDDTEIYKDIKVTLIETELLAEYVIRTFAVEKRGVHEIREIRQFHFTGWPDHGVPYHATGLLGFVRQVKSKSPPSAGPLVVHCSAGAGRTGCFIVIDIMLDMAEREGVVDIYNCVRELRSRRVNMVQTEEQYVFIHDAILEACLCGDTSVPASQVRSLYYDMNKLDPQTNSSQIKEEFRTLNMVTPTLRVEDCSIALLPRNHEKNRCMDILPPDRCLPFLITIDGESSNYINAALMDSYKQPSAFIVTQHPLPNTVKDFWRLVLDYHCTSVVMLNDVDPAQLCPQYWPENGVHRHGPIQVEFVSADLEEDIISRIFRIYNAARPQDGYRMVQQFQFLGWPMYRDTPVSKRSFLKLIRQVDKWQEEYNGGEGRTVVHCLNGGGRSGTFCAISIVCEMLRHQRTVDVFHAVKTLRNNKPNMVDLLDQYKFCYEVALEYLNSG
human SRC Proto-Oncogene, Non-receptor Tyrosine Kinase (SRC), SRC (gene 6714), sequence (P12931 whole entry, looked up): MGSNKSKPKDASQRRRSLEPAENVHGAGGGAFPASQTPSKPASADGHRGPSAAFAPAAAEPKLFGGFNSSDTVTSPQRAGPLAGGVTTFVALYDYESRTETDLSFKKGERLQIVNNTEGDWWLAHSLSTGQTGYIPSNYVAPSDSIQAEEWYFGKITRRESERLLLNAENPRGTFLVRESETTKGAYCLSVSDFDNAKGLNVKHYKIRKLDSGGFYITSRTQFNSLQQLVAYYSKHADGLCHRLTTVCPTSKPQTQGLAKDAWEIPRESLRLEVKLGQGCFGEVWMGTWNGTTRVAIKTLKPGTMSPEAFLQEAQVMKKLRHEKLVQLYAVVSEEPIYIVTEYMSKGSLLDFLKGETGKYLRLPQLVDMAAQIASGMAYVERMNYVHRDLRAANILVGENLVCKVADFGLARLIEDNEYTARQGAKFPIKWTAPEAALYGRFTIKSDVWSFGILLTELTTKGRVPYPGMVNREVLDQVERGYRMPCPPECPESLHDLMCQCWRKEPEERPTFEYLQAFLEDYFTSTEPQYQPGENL
human Sirtuin 2 (SIRT2), SIRT2 (gene 22933), sequence (Q8IXJ6 whole entry, looked up): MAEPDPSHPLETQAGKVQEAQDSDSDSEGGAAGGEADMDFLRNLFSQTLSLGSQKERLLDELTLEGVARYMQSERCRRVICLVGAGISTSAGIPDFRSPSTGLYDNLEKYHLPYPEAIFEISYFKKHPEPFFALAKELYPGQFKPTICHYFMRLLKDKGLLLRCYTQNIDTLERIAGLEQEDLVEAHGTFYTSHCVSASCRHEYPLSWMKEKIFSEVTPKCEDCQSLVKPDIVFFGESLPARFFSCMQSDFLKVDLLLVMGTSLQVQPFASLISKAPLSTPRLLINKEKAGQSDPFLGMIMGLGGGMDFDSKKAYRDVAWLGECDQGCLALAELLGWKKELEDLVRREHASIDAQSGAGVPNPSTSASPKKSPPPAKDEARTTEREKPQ

With `Oc1cc(Cl)c(Cl)cc1Cl`, the result in experiment [1] was inactive.

Regarding `O=C(O)CC(O)(CC(=O)O)C(=O)O`, the compound was called inactive in [1].

On to `Clc1cccc(Cl)c1Cl`, for which the call in [2], in experiment [3], in experiment [1], in experiment [4] and in experiment [5] was inactive.

For the compound `OCCN(CCO)CCO`, the compound was classed as inactive in experiment [4].

`CC(C)O.CC(C)O.OCCN(CCO)CCO.OCCN(CCO)CCO.[Ti]`: the AC50 in experiment [2] was 3.38 µM (active); in [3], 0.119 µM (active); in experiment [6], 0.00229 µM (active); in [5], 3.53 µM (active). For the same compound, the outcome in experiment [1] was inactive.

As for `O=C1c2ccccc2C(=O)C1C(=O)C(c1ccccc1)c1ccc(Cl)cc1` (configuration not stated), the AC50 in experiment [5] is 2.26 µM (active).

On to `O=C(N[C@H]1CN2CCC1CC2)c1ccc2c(c1)OCCO2`, for which the compound was called inactive in [1] and in experiment [5].

Turning to `COc1ccccc1N`, the AC50 in [7] was 17.5 µM (active); in experiment [4] it was 25.4 µM (active).

Consider `CN(C)C(=S)S`, for which the AC50 in experiment [7] is 7.44 µM (active).

On to `CCCCCCCCCCCCc1cccc(S(=O)(=O)O)c1`, for which the AC50 in experiment [7] is 6.82 µM (active); in experiment [3] it was 14.4 µM (active); in experiment [1], 28.8 µM (active); in experiment [8], 36.3 µM (active); in [5] it was 12.4 µM (active).

For `CCCCCCCCCCCCOS(=O)(=O)O`, the results for the AC50 in [1] and in experiment [5] were 25 µM (active) and 26.9 µM (active), respectively.

For the compound `O=C(O)C1(c2ccc3c(c2)OC[C@H](Cc2ccc(-c4ccccc4)cc2)[C@H]3O)CCCC1`, in experiment [9], the result was inactive.

On to `N#Cc1cccnc1`, for which the call in [9], in experiment [10], in [6] and in [5] was inactive.

On to `COc1nn(C(=O)NS(=O)(=O)c2ccccc2OC(F)(F)F)c(=O)n1C`, for which the AC50 in [5] is 24.5 µM (active).

For orientation: AC50 means the concentration giving half of the maximal activity seen.
